The supplement of paper PMC10981050
Several values for one entry are separate records, joined by “and”; a condition that tells them apart may be missing. Equal entries are not always repeated. Structures can show the parent of a compound that is named as a salt.

What was measured:
Experiment in all cases: cell viability relative to vehicle control; higher = less cytotoxic
Conditions in all cases: 10 µM
[1] = tested on: K562
Method in brief: (§1)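 Mutant clones made by CRISPR editing and their isogenic wild-type counterparts, from four leukaemia lines, were exposed to a single 10 µM dose of each library compound for 48 h. The supernatant was then removed and CellTiter-Glo luminescence was read. Viability was reported as percent of the on-plate vehicle control.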

[2] = tested on: MARIMO
Method in brief: as §1

[3] = tested on: MOLM14
Method in brief: as §1

[4] = tested on: OCI-AML2
Method in brief: as §1

SMILES	cell viability ([1]; SRSF2 genotype: SRSF2 P95H/wt)	cell viability ([1]; SRSF2 genotype: SRSF2 wt/wt) [%]	cell viability ([2]; SRSF2 genotype: SRSF2 P95H/wt) [%]	cell viability ([2]; SRSF2 genotype: SRSF2 wt/wt) [%]	cell viability ([3]; SRSF2 genotype: SRSF2 P95H/wt) [%]	cell viability ([3]; SRSF2 genotype: SRSF2 wt/wt) [%]	cell viability ([4]; SRSF2 genotype: P95H/wt) [%]	cell viability ([4]; SRSF2 genotype: wt/wt) [%]
CS(=O)(=O)N1CCN(Cc2cc3nc(-c4cccc5[nH]ncc45)nc(N4CCOCC4)c3s2)CC1 [Pictilisib (GDC-0941)]	88.3% and 97.1%	94.5	64.3	57.8	55.9	64.6	48.5	55
CC(=O)O[C@]1(C(C)=O)CC[C@H]2[C@@H]3C[C@H](C)C4=CC(=O)C=C[C@]4(C)[C@@]3(F)[C@@H](O)C[C@@]21C [Fluorometholone Acetate]	93.4% and 95.3%	85.4	96.4	105	97.6	93.5	99.5	113
COc1ccc(-c2cc(=O)c3c(OC)c(OC)c(OC)c(OC)c3o2)cc1 [Tangeretin (Tangeritin)]	95.5% and 98.4%	103	91.7	90.8	96	102	82.9	88.1
CC1=CC(=O)NS(=O)(=O)O1 [Acesulfame Potassium]	96.3% and 96.7%	96.3	98.1	94.4	98.9	97.8	89.1	105
CNCCc1ccccn1 [Betahistine 2HCl]	97.2% and 99.7%	95.5	88.7	102	90.6	99.8	89.3	101
COc1cc(OC)c(NC(=O)Nc2cc(C)on2)cc1Cl	91.9% and 83.8%	85.7	86.4	86.6	61.3	74.5	73.4	74.3
Nc1nc(NCCNc2ncc(-n3ccnc3)c(-c3ccc(Cl)cc3Cl)n2)ccc1[N+](=O)[O-]	110% and 106%	99.1	125	132	109	115	131	148
COc1cc([C@H]2OC[C@H]3[C@@H]2CO[C@@H]3c2ccc(O[C@@H]3O[C@H](CO)[C@@H](O)[C@H](O)[C@H]3O)c(OC)c2)ccc1O[C@@H]1O[C@H](CO)[C@@H](O)[C@H](O)[C@H]1O [Pinoresinol diglucoside]	105% and 104%	101	105	108	105	103	104	109
O=C(O)C1=C(CSc2nnnn2CS(=O)(=O)O)CS[C@@H]2[C@H](NC(=O)[C@H](O)c3ccccc3)C(=O)N12 [Cefonicid sodium]	103%	102	97.2	108	96.3	105	103	113
Cn1cc(-c2ccc(S(=O)(=O)n3ccc(/C=C/C(=O)Nc4ccccc4N)c3)cc2)cn1	15% and 29.1%	32	6.4	5.67	7.6	2.05	8.31	8.21
CN(C)c1nc(N(C)C)nc(N(C)C)n1 [Altretamine (Hexalen)]	99.3% and 102%	99.7	97.3	95.2	94	98.5	99.7	98.4
COC(=O)C1=C(C)NC(C)=C(C(=O)OCCN(C)Cc2ccccc2)C1c1cccc([N+](=O)[O-])c1 (stereo not drawn) [Nicardipine HCl]	79.8% and 89.1%	80.5	81.8	91.3	87.9	81.1	85.8	85
COc1c(C)c2c(c(O)c1C/C=C(\C)CCC(=O)OCCN1CCOCC1)C(=O)OC2 [Mycophenolate mofetil (CellCept)]	50.6% and 48.7%	45.1	45.4	43.6	9.99	2.92	13.5	12.2
Cn1c(N2CCCCS2(=O)=O)nc(C(=O)NCc2ccc(F)cc2)c(O)c1=O	110%	113	108	115	112	111	112	102
COc1ccc(-c2ccc3cc(C(=O)O)ccc3c2)cc1C12CC3CC(CC(C3)C1)C2 [Adapalene]	93.7% and 97.8%	88.2	45.3	26.6	56.9	23.9	31.2	38.6
CC(C)NC(=O)COc1cccc(-c2nc(Nc3ccc4[nH]ncc4c3)c3ccccc3n2)c1	73.5% and 97.8%	84.7	68.6	72.4	93.6	89.8	110	87.8
COc1ccc(CNc2nc(N3CCC[C@H]3CO)ncc2C(=O)NCc2ncccn2)cc1Cl [Avanafil]	96.2% and 96.6%	98.8	104	106	103	104	102	105
CC#C[C@]1(O)CC[C@H]2[C@@H]3CCC4=CC(=O)CCC4=C3[C@@H](c3ccc(N(C)C)cc3)C[C@@]21C [Mifepristone (Mifeprex)]	84.3% and 91.5%	86.8	86.7	90.7	79.7	89.6	104	92.6
CCN1CC(CCN2CCOCC2)C(c2ccccc2)(c2ccccc2)C1=O (stereo not drawn) [Doxapram HCl]	104% and 111%	112	112	111	104	109	111	95.4
Cc1cnc(-c2ccccc2C(C)C)nc1NCc1ccc(-n2ccnn2)cc1	76.7% and 83.9%	74.5	91.1	89.7	94	88.5	93.2	90.2
CN(C)CCC(c1ccc(Br)cc1)c1ccccn1 (stereo not drawn) [Brompheniramine hydrogen maleate]	95.3% and 97.4%	91.3	86.2	90.7	101	98.8	112	109

SMILES	cell viability ([1]; SRSF2 genotype: SRSF2 P95H/wt)	cell viability ([1]; SRSF2 genotype: SRSF2 wt/wt) [%]	cell viability ([2]; SRSF2 genotype: SRSF2 P95H/wt) [%]	cell viability ([2]; SRSF2 genotype: SRSF2 wt/wt) [%]	cell viability ([3]; SRSF2 genotype: SRSF2 P95H/wt) [%]	cell viability ([3]; SRSF2 genotype: SRSF2 wt/wt) [%]	cell viability ([4]; SRSF2 genotype: P95H/wt) [%]	cell viability ([4]; SRSF2 genotype: wt/wt) [%]
COc1cc(-c2oc3cc(O)cc(O)c3c(=O)c2O[C@@H]2O[C@H](CO[C@@H]3O[C@@H](C)[C@H](O)[C@@H](O)[C@H]3O)[C@@H](O)[C@H](O)[C@H]2O)ccc1O [Narcissoside]	108% and 102%	106	102	103	107	105	103	109
COc1ccc(C[C@H](N)C(=O)N[C@H]2[C@@H](O)[C@H](n3cnc4c(N(C)C)ncnc43)O[C@@H]2CO)cc1 [Puromycin 2HCl]	1.95% and 1.45%	1.55	1.69	0.77	0.25	0.31	0.26	0.49
CN(C)C1CCN(C(=O)c2ccc(NC(=O)Nc3ccc(-c4nc(N5CCOCC5)nc(N5CCOCC5)n4)cc3)cc2)CC1	34.1% and 32.1%	26.6	43.2	34.9	22.1	21.3	10.5	16.2
CC(C)(C)C(O)/C=C/c1ccc2c(c1)OCO2 (stereo not drawn) [Stiripentol]	105% and 95.5%	101	94.5	108	100	107	95.3	100
CC(C)(CO)n1cc(C(=O)c2cncc(NC(=O)Cc3ccc(Cl)cn3)c2)c2cnc(N)nc21	104%	111	115	109	64.3	76.5	107	93.4
COC(=O)Nc1ccc(-c2nc(N3CCOCC3)c3cnn(C4CCN(C(=O)OC)CC4)c3n2)cc1	43.8% and 55.5%	48.8	53.5	52	40.9	34.3	33.9	32.9
COc1cc([C@@H]2Oc3cc([C@H]4Oc5cc(O)cc(O)c5C(=O)[C@@H]4O)ccc3O[C@H]2CO)ccc1O [Silymarin (Silybin B)]	106% and 94.4%	95.6	99.6	108	105	102	106	114
C=CCc1ccc(O)c(-c2cc(CC=C)ccc2O)c1 [Magnolol]	85.6% and 95.6%	96.6	99.5	112	93.9	103	86.2	106
c1ccc(NCc2ccc(CNc3ccccn3)cc2)nc1	91.8% and 94.5%	85	89	91.9	87.2	92.9	78.6	84.2
O=C[C@H](O)[C@@H](O)[C@H](O)CO [Xylose]	95% and 93.8%	96	90.4	96.1	91.8	95.2	103	88.2
NCCCCCNCC12CC3CC(CC(C3)C1)C2 [IEM 1754 dihydrobroMide]	102% and 104%	95	104	105	103	102	91.4	100
COc1cc(N2CCC(N)CC2)ccc1Nc1ncc(Cl)c(-c2c[nH]c3ccccc23)n1	14.5% and 15.7%	7.15	37.8	33.6	1.81	5.73	6	16.7
Cc1cc(N2CCN([C@@H]3CN[C@H](C(=O)N4CCSC4)C3)CC2)n(-c2ccccc2)n1 [Teneligliptin hydrobromide]	90.4% and 78%	83.5	86.8	95.5	84.8	89	94.2	91.8
O=c1[nH]c(=S)[nH]c2nc(-c3ccccc3)c(-c3ccccc3)nc12	97.9% and 90.8%	92	103	105	92.8	97.4	98.9	98.3
O=c1[nH]c(=O)c2[nH]cnc2[nH]1 [2,6-Dihydroxypurine]	107% and 100%	104	106	110	101	107	101	109
OCc1cc(C(O)CNCCCCCCOCCCCc2ccccc2)ccc1O (stereo not drawn) [Salmeterol]	77.8% and 87.8%	88.4	67.7	68.6	62.8	74.9	55.2	60.2
COc1cc(/C=C/C(=O)O[C@H]2CC[C@]34C[C@]35CC[C@]3(C)[C@@H]([C@H](C)CCC=C(C)C)CC[C@@]3(C)[C@@H]5CC[C@H]4C2(C)C)ccc1O [Gamma-Oryzanol]	96.7% and 93.9%	97.5	98.5	107	103	101	97.7	107
Fc1ccc(-c2c3cccc(C(F)(F)F)c3nn2Cc2ccc(F)cc2Cl)cc1	95.4% and 91.2%	90.1	97.2	114	94.2	98	114	120
C=C1CCC[C@]2(C)C[C@]3(O)OC(=O)C(C)=C3C[C@@H]12 [Atractylenolide III]	105% and 101%	99.3	101	102	102	99	94.9	106
C[C@H](CCC(=O)O)[C@H]1CC[C@H]2[C@@H]3[C@H](O)C[C@@H]4C[C@H](O)CC[C@]4(C)[C@H]3C[C@H](O)[C@]12C [Cholic acid]	94.2% and 93.3%	100	91.6	98	98.9	97.6	98.5	98.9
